Screens (PubChem)
This is a sample that favours compounds with a hit; in the whole collection about 11% have one here.
ALDH1A1 inh = inhibitors of human aldehyde dehydrogenase 1A1 | P00352 | Purified ALDH1A1, NADH fluorescence, propionaldehyde substrate | Potency, µM (series often up to 75.3 µM), for inactives: top-dose activity, negative = inhibition, usual class: inhibitors | 7.3% of 220,000 active;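 further: potency means the concentration at half of the fitted maximal effect; plate controls were no enzyme wells and a reference inhibitor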
Target sequence (P00352 whole entry, looked up): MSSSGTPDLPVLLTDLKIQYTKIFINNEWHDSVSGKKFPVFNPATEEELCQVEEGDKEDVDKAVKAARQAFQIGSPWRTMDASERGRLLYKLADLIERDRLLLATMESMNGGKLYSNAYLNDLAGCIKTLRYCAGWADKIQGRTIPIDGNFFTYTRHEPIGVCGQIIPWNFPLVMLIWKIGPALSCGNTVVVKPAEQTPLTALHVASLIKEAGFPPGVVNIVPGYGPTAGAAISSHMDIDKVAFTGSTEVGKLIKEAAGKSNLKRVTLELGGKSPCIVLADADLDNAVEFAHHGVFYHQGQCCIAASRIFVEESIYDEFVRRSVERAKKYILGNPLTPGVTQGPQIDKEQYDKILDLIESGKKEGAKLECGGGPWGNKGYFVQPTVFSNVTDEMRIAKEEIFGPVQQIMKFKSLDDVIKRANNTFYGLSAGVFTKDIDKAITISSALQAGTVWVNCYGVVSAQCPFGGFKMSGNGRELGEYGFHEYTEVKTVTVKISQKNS
PNC inhibitor = blocks assembly of the perinucleolar compartment; PC3M PTB-GFP, PNC prevalence imaging, 16 h; active compounds read low; activity change (PNC), negative = inhibition, % at 10 µM; 3.1% of 140,000 active; AID 2417;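 active means readout at or below -70, meaning at least 70% loss of cells showing the perinucleolar compartment, a nuclear body marking cancer cells; inconclusive means readout between -30 and a set limit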;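 further: plate controls were DMSO wells for no effect and camptothecin positive control wells for full effect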
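Read-out is percentage of cells bearing a perinucleolar compartment, from automated 20x imaging of fixed, Hoechst-stained PC3M PTB-GFP cells. Cells were seeded 4 h, then exposed 16 h to compound (23 nl of library stock) in duplicate plates.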
HPGD block = inhibitors of human 15-hydroxyprostaglandin dehydrogenase (HPGD) | Potency, µM, without a hit: at the highest dose activity change, negative = inhibition, usual class: inhibitors | purified HPGD, NADH fluorescence kinetic, PGE2 substrate | 4.3% of 150,000 active | AID 894; further: potency means the concentration at half of the fitted maximal effect
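NADH formation kinetics: reaction with 30 uM PGE2 and 1 mM NAD+ (final), 20 nM enzyme, Tris-HCl pH 8 with Tween 20, after 15 min compound preincubation at room temperature. Fluorescence change, last versus first of five reads.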
* marks the source's active call; other numbers are inactive results; i = inactive; ? = inconclusive; nt = no result shown; ! = not active in a repeat; [ ] = remark or other dose. Unless noted, the call rests on the fitted dose curve; in most records, active means well fitted inhibition curve with a large enough effect (not every such curve was filed as active); inconclusive means small, poorly fitted or top-dose-only effect, or another doubt; inactive means no such curve, though single readings can be large or run the other way. Unless noted, on the % scale 0 is the no-effect control and ±100 the full control effect.

SMILES	ALDH1A1 inh	PNC inhibitor	HPGD block
N=c1scc(-c2ccccc2)n1/N=C/c1ccco1	22.4µM*	42.8	-26.8%
CC(Sc1nc2ccccc2[nH]1)C(=O)O (centres undefined)	-6.2%	28.8	-9.8%
CCOc1cccc(C(=O)Nc2nnc(-c3ccco3)s2)c1	?	-25.1	?
COc1ccc(CCNC(=O)CN(C)S(=O)(=O)c2ccc(Br)s2)cc1OC	-2.3%	-82.6*	-2.7%
COc1cccc(CNC(=O)C2CCN(S(=O)(=O)c3ccccc3)CC2)c1	2.8%	31.5	3.6%
CCOC(=O)c1c(N2C(=O)Nc3cc(Cl)c(Cl)cc3N2O)sc2c1CCCCC2	?	21.2	-9.7%
Cc1ccc(O)c(C(=O)c2cnc3c(c2)CN(CCC(C)C)C(=O)N3)c1	?	0.9	-20.2%
Cc1ccc(NC(=O)COC(=O)CC2CCCC2)cc1Cl	22.4µM*	nt	nt
CCOC(=O)c1ccc(Nc2nc(-c3cccnc3)nc3ccccc23)cc1	18.4%	88.0	-28.7%
CC(C)N(Cc1ccccc1)C(=O)/C=C/c1ccccc1[N+](=O)[O-]	5.62µM*	nt	nt
Cc1cc(C(=O)OCC(=O)N2CCN(c3ccccc3)CC2)c2ccccc2n1	22.4µM*	3.6	-10.8%
CC(C)C[C@@H](CC(=O)N[C@@H](CCC(=O)O)CC(=O)O)NC(=O)[C@@H]1CNCC[C@H]1NC(=O)C[C@H](CCCN)NC(=O)C[C@H](CO)NC(=O)[C@@H]1CCCC[C@H]1N	-2.1%	nt	-6.4%
O=C(COc1ccc(Cl)cc1Cl)OCC(=O)N1CCCc2ccccc21	4.3%	?	-6.6%
CCOC(=O)N1CCN(c2cc(NCCO)c([N+](=O)[O-])c3nonc23)CC1	-2.0%	nt	nt
Cn1c(C(=O)N2CCCC2)cc2c(=O)n(C)c3ccccc3c21	-1.6%	-1.7	22.4µM*
N#Cc1c(NC(=O)CSc2nnc(-c3ccncc3)n2CC2CCCO2)sc2c1CCCC2 (centres undefined)	?	-15.3	-6.8%
O=C(CN1C(=O)c2ccccc2C1=O)Nc1ccc(Cl)cn1	0.8%	nt	nt
CCCCNC(=O)CSc1nc(CCC)nc2ccccc12	-2.2%	nt	nt
Cc1ccc2[nH]c(=O)c3cc(C(=O)N4CCN(C(=O)c5ccco5)CC4)sc3c2c1	?	30.0	?
CCn1c(SCc2ccc(C)cc2)nnc1-c1cnccn1	-3.4%	?	-15.3%
C#C[C@]1(O)CCC2C3CCC4=C(CCC(=O)C4)C3CC[C@@]21C (some centres undefined)	-2.5%	nt	-3.8%
CCOC(=O)c1c(NC(=O)Cn2cnc([N+](=O)[O-])n2)sc2c1CCC(C)C2 (centres undefined)	-1.8%	23.4	-3.6%
CC(=O)c1cc(F)c(N2CCN(C(=O)COc3ccc(F)cc3)CC2)cc1C	?	-100.0*	-10.8%
Clc1ccccc1-c1nnc2sc(CCc3ccccc3)nn12	3.98µM*	-9.4	8.91µM*
O=C(O)CCn1c(SCc2ccccc2)nc2ccccc21	4.8%	?	-12.1%
SMILES	ALDH1A1 inh	PNC inhibitor	HPGD block
Cc1nnc(SCC(=O)N2CC(=O)Nc3ccccc32)n1C	6.5%	8.4	-3.2%
Nc1c2ccccc2nc2c(O)cccc12	-0.2%[20.9 µM]	nt	-5.8%
Cc1ccc(C(=O)N[C@H](C(=O)OCc2cc(=O)oc3cc(C)ccc23)C(C)C)cc1	2.8%	22.3	-10.6%
COc1ccccc1CCc1nnc(CCC(=O)N(C)Cc2cccc3ncccc23)o1	6.4%	nt	nt
O=C(NCc1ccc2c(c1)OCO2)c1cc(-c2ccccc2)on1	?	36.4	-17.4%
CC1(C)CCC=[N+]1[O-]	3.7%	nt	-12.5%
Cc1ccc2c(C)nc(NC3=NCN(CCc4ccccc4)CN3)nc2c1	12.7%	?	-6.5%
COc1ccccc1-n1c(Cc2cccs2)n[nH]c1=S	-1.6%	nt	nt
Cc1ccc(OCCCC(=O)Nc2ccc(Br)cc2)cc1	-1.4%	29.2	-2.0%
Cn1cccc1/C=C1\CCC/C(=C\c2cccn2C)C1=O	7.94µM*	8.9	-1.0%
C/C(=N\NC(=S)NCc1ccccc1)c1ccco1	31.6µM*	nt	nt
CC(=O)c1cc(C#N)c(SCC(=O)OC(C)C)nc1C	?	20.4	-19.8%
CC1C/C(=C/c2ccccn2)C(=O)/C(=C/c2ccccn2)C1 (centres undefined)	-10.2%	nt	nt
CCOc1ccc(NC(=O)N[C@@H](CCSC)C(=O)OC)cc1	3.2%	-24.4	0.1%
Cc1onc(CO)c1C(=O)Nc1nccs1	3.7%	nt	nt
Nc1nnc(SCC(=O)c2ccc3ccccc3c2)s1	8.91µM*	16.2	22.4µM*
CC1(C)CC(=O)C=C(NCCO)C1	-0.8%	2.5	-4.6%
Clc1ccc(CNc2nc(CN3CCOCC3)nc3scc(-c4ccccc4)c23)cc1	?	24.7	-16.8%
COC(=O)C1=C(C)C(c2cccs2)NC(=O)N1C (centres undefined)	-4.1%	-100.0*	-12.8%
CC(C)CN1CC2(CCN(C(=O)c3csnn3)CC2)C1	5.8%	nt	-2.8%
CC1=C(/C=C/C(C)=C/C=C/C(C)=C/C=O)C(C)(C)CCC1	22.4µM*	nt	-12.7%
Cc1cccc(C(=O)Nc2cccc(-c3ccc4nncn4n3)c2)c1	-6.3%	nt	nt
COc1cccc(NC(=O)CSc2ncnc3c2cnn3Cc2ccccc2)c1	?	-12.9	-29.1%
Cc1ccc(NC(=O)CSc2nnc(-c3cccnc3)n2CCN2CCCCC2)cc1	1.8%	27.8	-13.8%
CCOC(=O)c1oc2ccc(/C=N/O)c(Cl)c2c1C	2.1%	nt	nt
SMILES	ALDH1A1 inh	PNC inhibitor	HPGD block
CCC1(C)Cc2nc3sc(C(=O)O)c(N)c3cc2CO1 (centres undefined)	22.4µM*	-4.4	-18.5%
COc1ccc(N(CC(=O)NCc2ccncc2)S(=O)(=O)c2ccccc2[N+](=O)[O-])c(OC)c1	-2.9%	nt	nt
CCC(C(=O)c1ccccc1)N(C(=O)c1ccccc1Cl)N1C(=O)C2C3C=CC(C3)C2C1=O (centres undefined)	5.2%	-15.8	-19.9%
COc1cccc(NC(=O)c2cccc(C)c2[N+](=O)[O-])c1	5.2%	nt	nt
CN(C)S(=O)(=O)c1ccc(C(=O)OCC(=O)NCc2ccco2)cc1	15µM*	nt	nt
COC(=O)c1sc(NC(=O)Cc2cccs2)nc1C	12.6µM*	?	-7.9%
CCCCNC(=O)C1CCN(c2nc(OC)nc(OC)n2)CC1	11.4%	-27.6	-21.2%
CCOC(=O)N1CCN(C(=O)c2cnn(-c3ccccc3)c2NC(=O)c2ccccc2F)CC1	?	38.0	-8.7%
Cc1ccccc1C(=O)NNC(=O)c1ccc(Br)cc1	-2.3%	nt	nt
COc1cccc(-c2csc(NC(C)=O)n2)c1	11.2µM*	-5.1	?
CCOC(=O)CCSc1nc(C)c2cc(C)ccc2n1	3.9%	?	20µM*
Nc1nonc1C(=O)NCCNS(=O)(=O)c1ccc(Br)cc1	10.2%	-89.9*	-7.7%
CCOc1ccc(S(=O)(=O)N2c3ccccc3CC2C)cc1 (centres undefined)	?	-103.0*	-15.5%
Nc1nnc(SCc2ccc(F)cc2Cl)s1	11.4%	-4.6	-11.8%
N=C(c1ccc([N+](=O)[O-])cc1)N1CCCCC1	2.6%	nt	nt
CC1(C)CC(=O)C=C(NCCN2CCN(C(=O)Nc3ccccc3)CC2)C1	-10.0%	?	-0.4%
O=C1NC(=O)C(c2ccccc2[N+](=O)[O-])=C1Nc1ccc(O)c(Cl)c1	28.2µM*!	nt	-13.8%
O=C(Nc1ccc2c(c1)Cc1ccccc1-2)c1cccnc1	-15.5%	nt	nt
Cc1cc2nnn(-c3nnc(-c4ccccc4)c4ccccc34)c2cc1C	15.2%	-109.4*	-0.7%
